# From PubChem BioAssay (EPA / NIEHS)
# Values joined by “and” are separate entries in the source; they are usually repeats but may differ in a detail not shown here. Equal values may be shown once. Where a structure was tested more than once in an assay, its records may differ in their call. Active and inactive are the calls of the source. Rule for the calls: active = hit-call score of the fitted dose curve at least 0.9, where 1 is the maximum; inactive = score below 0.9.
# Key:
# [1] = target: Transcription factor E2F1 (Homo sapiens) (UniProt Q01094); experiment: ATG_E2F_CIS: Attagene CIS-FACTORIAL HepG2 Assay for human E2F Transcription Factor 1 (AID 2282935); conditions: HepG2 Attagene cis-reporter, E2F reporter RNA transcripts; actives raise or lower the signal
# Chain of Transcription factor E2F1 (Homo sapiens) (Q01094 whole entry, looked up): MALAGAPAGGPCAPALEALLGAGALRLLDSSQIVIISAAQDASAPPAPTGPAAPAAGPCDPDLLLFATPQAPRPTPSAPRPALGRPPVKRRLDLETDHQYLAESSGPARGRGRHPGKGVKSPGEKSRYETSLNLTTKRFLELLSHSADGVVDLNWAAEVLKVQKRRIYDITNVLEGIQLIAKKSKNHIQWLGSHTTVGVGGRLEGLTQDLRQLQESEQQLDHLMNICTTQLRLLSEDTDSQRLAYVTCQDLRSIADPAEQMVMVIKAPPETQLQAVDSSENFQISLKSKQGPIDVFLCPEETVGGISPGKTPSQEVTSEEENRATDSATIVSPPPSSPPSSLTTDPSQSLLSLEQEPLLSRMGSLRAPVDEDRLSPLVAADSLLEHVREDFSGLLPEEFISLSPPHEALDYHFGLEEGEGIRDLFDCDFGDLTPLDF
# Procedure, shortened: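 Fluorescent RT-PCR products, digested with HpaI for 2 h at 37 C, are separated by capillary electrophoresis. Source RNA comes from transfected HepG2 cultures treated for 24 h.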
# [2] = ATG_E_Box_CIS: Attagene CIS-FACTORIAL HepG2 Assay for human Enhancer Box (E-box) (AID 2282936); conditions: HepG2 E-box cis-reporter transcription, actives raise or lower the signal
# Procedure, shortened: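 Fluorescent reporter fragments separated by capillary electrophoresis gave the signal; mRNA came from HepG2 cells transfected with cis-element reporters and treated 24 h. Curves fitted bidirectionally relative to DMSO controls.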
# [3] = ATG_M_61_CIS: Attagene CIS-FACTORIAL HepG2 Assay for M61 Transcription Factor (Internal Marker) (AID 2282937); conditions: HepG2 Attagene CIS-FACTORIAL M61 internal marker reporter; actives raise or lower the signal
# Procedure, shortened: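 Cells were transfected with reporter units under cis-regulatory promoters, treated with chemicals for 24 h, then lysed for RNA. Reporter transcripts were quantified by RT-PCR and capillary electrophoresis, and activity was fitted bidirectionally against DMSO.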
# [4] = ATG_EGR_CIS: Attagene CIS-FACTORIAL HepG2 Assay for human Early Growth Response 1 (EGR1) (AID 2282938); conditions: HepG2 Attagene CIS-FACTORIAL EGR reporter mRNA; actives raise or lower the signal
# Procedure, shortened: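 Endogenous TF activity in HepG2 liver cells was gauged through cis-promoter reporter constructs transiently transfected. After 24 h dosing, reporter mRNA was quantified by RT-PCR and capillary electrophoresis, and curves fitted in both directions versus DMSO.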
# [5] = ATG_M_19_CIS: Attagene CIS-FACTORIAL HepG2 Assay for M19 Transcription Factor (Internal Marker) (AID 2282939); conditions: HepG2 Attagene CIS-FACTORIAL M19 internal marker reporter; actives raise or lower the signal
# Procedure, shortened: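 HepG2 cells transiently transfected with cis-regulated multiple reporter transcription units were dosed for 24 h; reporter mRNA was quantified by RT-PCR, 6-FAM primer-extension labelling, HpaI digestion and capillary electrophoresis, with bidirectional fitting against DMSO baseline.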
# [6] = ATG_ERE_CIS: Attagene CIS-FACTORIAL HepG2 Assay for Estrogen Response Element (ERE) (AID 2282940); conditions: HepG2 ERE cis-reporter, Attagene RNA transcript; actives raise or lower the signal
# Procedure, shortened: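 HepG2 cells transiently transfected with cis-promoter-driven multiplexed reporter transcription units report endogenous TF activity. After 24 h compound exposure, reporter mRNA is quantified by RT-PCR with capillary electrophoresis fluorescence; bidirectional fitting versus DMSO baseline.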
# [7] = ATG_Ets_CIS: Attagene CIS-FACTORIAL HepG2 Assay for human Erythroblast Transformation Specific (ETS) (AID 2282941); conditions: HepG2 ETS cis-reporter transcription, actives raise or lower the signal
# Procedure, shortened: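 Endogenous transcription factor activity read as reporter mRNA via RT-PCR and capillary electrophoresis, with gain or loss fitted bidirectionally against DMSO. Human HepG2 liver cells, transiently transfected CIS reporter constructs, 24 h exposure.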
# [8] = target: Hepatocyte nuclear factor 3-beta (Homo sapiens) (UniProt Q9Y261); experiment: ATG_FoxA2_CIS: Attagene CIS-FACTORIAL HepG2 Assay for human Forkhead box A2 (FOXA2) (AID 2282942); conditions: HepG2 cis-reporter transcription factor activity, 24 h; actives raise or lower the signal
# Chain of Hepatocyte nuclear factor 3-beta (Homo sapiens) (Q9Y261 whole entry, looked up): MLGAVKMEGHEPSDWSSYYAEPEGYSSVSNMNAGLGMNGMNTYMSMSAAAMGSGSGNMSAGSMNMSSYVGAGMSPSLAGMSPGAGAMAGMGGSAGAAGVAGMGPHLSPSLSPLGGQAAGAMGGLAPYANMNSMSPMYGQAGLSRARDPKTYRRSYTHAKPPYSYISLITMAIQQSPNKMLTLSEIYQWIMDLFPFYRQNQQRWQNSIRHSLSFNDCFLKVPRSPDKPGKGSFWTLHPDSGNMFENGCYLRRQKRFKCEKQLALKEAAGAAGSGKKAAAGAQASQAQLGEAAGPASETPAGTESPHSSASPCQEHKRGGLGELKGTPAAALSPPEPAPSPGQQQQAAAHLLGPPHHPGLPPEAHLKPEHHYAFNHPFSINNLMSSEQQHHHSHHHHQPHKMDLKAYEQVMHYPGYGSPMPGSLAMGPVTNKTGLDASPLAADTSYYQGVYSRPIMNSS
# Procedure, shortened: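 Endogenous transcription factor activity was read in HepG2 cells carrying transiently transfected cis-promoter reporter units. After 24 h dosing, reporter mRNA was quantified by RT-PCR and capillary electrophoresis, and values fitted bidirectionally versus DMSO.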
# [9] = ATG_FoxO_CIS: Attagene CIS-FACTORIAL HepG2 Assay for human Forkhead box O (FoxO) (AID 2282943); conditions: HepG2 Attagene cis-reporter, FoxO element, mRNA; actives raise or lower the signal
# Procedure, shortened: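 HepG2, transient MRTU transfection (cis element, endogenous TFs). Dose 24 h. TriZol RNA → oligo(dT) RT → PCR → 6-FAM primer extension → HpaI cut → CE. Gain/loss vs DMSO.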
# [10] = ATG_GATA_CIS: Attagene CIS-FACTORIAL HepG2 Assay for human GATA Binding Protein (AID 2282944); conditions: HepG2 GATA cis-element reporter, Attagene multiplex mRNA; actives raise or lower the signal
# Procedure, shortened: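 HepG2 cells transiently transfected with multiplexed cis-element reporter units reflecting endogenous transcription factor activity; reporter mRNA measured after 24 h dosing by RT-PCR, 6-FAM labeling, HpaI digestion and capillary electrophoresis. Bidirectional fitting versus DMSO baseline.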
# [11] = ATG_GLI_CIS: Attagene CIS-FACTORIAL HepG2 Assay for human Zinc Finger Protein GLI1 (AID 2282945); conditions: HepG2, Attagene cis-factorial reporter mRNA, GLI element; actives raise or lower the signal
# Procedure, shortened: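 Bidirectional curve fits relative to DMSO, using reporter mRNA levels from RT-PCR plus capillary electrophoresis. Cells were HepG2 transiently carrying cis-regulated reporter constructs, harvested 24 h after dosing.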
# [12] = ATG_GRE_CIS: Attagene CIS-FACTORIAL HepG2 Assay for human Glucocorticoid Response Elements (GRE) (AID 2282947); conditions: HepG2 GRE cis-reporter, Attagene multiplex mRNA; actives raise or lower the signal
# Procedure, shortened: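 Multiplexed cis-reporter mRNA induction, HepG2, 24 h post-dose. RT-PCR, FAM-labelled, HpaI-digested amplicons by CE. Bidirectional fit vs DMSO.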
# [13] = ATG_ISRE_CIS: Attagene CIS-FACTORIAL HepG2 Assay for human Interferon Regulatory Factor 1 (IRF1) binding to an Interferon-Stimulated Response Element (ISRE) (AID 2282948); conditions: HepG2 ISRE cis-reporter (Attagene), mRNA transcription readout; actives raise or lower the signal
# Procedure, shortened: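 Endogenous transcription factor activity read as reporter transcript abundance via RT-PCR and capillary electrophoresis. HepG2 cells transiently transfected, 24 h chemical exposure. Gain or loss fitted against DMSO baseline.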
# [14] = ATG_M_32_CIS: Attagene CIS-FACTORIAL HepG2 Assay for M32 Transcription Factor (Internal Marker) (AID 2282949); conditions: HepG2 Attagene cis-factorial M32 reporter, mRNA; actives raise or lower the signal;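 note: background control marker of the multiplexed CIS panel rather than a real target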
# Procedure, shortened: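 Using DMSO as baseline, bidirectional curve fits were applied to reporter mRNA signals. These came from transiently transfected HepG2 cells exposed for 24 h, with RNA analysed by RT-PCR, FAM primer extension, HpaI digestion and CE.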
# [15] = ATG_M_06_CIS: Attagene CIS-FACTORIAL HepG2 Assay for M06 Transcription Factor (Internal Marker) (AID 2282950); conditions: HepG2 Attagene CIS-FACTORIAL M06 internal marker reporter; actives raise or lower the signal
# Procedure, shortened: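 HepG2 cells transiently transfected with cis-regulated multiple reporter transcription units were exposed to chemical for 24 h; reporter mRNA was quantified by RT-PCR, 6-FAM primer labelling, HpaI digestion and capillary electrophoresis, fitted bidirectionally against DMSO.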
# [16] = target: Hypoxia-inducible factor 1-alpha (Homo sapiens) (UniProt Q16665); experiment: ATG_HIF1a_CIS: Attagene CIS-FACTORIAL HepG2 Assay for human Hypoxia Inducible Factor 1 (HIF1A) (AID 2282951); conditions: HepG2 Attagene cis-factorial HIF1a reporter transcription; actives raise or lower the signal
# Chain of Hypoxia-inducible factor 1-alpha (Homo sapiens) (Q16665 whole entry, looked up): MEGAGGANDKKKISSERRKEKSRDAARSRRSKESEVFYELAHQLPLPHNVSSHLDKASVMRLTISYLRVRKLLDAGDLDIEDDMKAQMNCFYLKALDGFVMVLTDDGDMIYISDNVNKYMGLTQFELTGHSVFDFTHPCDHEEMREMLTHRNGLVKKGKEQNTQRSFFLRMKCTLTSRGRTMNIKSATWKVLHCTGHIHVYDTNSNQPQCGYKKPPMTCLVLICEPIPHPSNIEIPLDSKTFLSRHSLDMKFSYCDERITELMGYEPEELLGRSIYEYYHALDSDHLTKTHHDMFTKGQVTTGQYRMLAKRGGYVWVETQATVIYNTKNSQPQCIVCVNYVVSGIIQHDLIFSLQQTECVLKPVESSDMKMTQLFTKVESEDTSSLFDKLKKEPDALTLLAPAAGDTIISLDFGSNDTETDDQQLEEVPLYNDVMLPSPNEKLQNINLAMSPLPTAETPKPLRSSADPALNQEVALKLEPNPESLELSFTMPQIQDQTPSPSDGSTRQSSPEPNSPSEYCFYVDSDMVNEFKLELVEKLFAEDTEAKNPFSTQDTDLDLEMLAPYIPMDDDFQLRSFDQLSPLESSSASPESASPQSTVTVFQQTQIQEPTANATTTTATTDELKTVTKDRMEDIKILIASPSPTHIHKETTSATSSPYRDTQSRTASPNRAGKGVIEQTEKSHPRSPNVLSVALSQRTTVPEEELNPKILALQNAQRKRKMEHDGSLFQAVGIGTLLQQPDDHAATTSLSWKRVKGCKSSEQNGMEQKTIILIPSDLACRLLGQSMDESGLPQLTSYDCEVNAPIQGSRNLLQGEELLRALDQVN
# Procedure, shortened: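 Measures endogenous transcription-factor activity through cis-regulated reporter mRNA in HepG2. Cells dosed 24 h; transcripts quantified by RT-PCR with 6-FAM-labelled products separated by capillary electrophoresis; DMSO serves as negative control.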
# [17] = target: Hepatocyte nuclear factor 6 (Homo sapiens) (UniProt Q9UBC0); experiment: ATG_HNF6_CIS: Attagene CIS-FACTORIAL HepG2 Assay for human Hepatocyte Nuclear Factor 6 (HNF6) (AID 2282952); conditions: HepG2 Attagene cis-factorial HNF6 reporter transcription; actives raise or lower the signal
# Chain of Hepatocyte nuclear factor 6 (Homo sapiens) (Q9UBC0 whole entry, looked up): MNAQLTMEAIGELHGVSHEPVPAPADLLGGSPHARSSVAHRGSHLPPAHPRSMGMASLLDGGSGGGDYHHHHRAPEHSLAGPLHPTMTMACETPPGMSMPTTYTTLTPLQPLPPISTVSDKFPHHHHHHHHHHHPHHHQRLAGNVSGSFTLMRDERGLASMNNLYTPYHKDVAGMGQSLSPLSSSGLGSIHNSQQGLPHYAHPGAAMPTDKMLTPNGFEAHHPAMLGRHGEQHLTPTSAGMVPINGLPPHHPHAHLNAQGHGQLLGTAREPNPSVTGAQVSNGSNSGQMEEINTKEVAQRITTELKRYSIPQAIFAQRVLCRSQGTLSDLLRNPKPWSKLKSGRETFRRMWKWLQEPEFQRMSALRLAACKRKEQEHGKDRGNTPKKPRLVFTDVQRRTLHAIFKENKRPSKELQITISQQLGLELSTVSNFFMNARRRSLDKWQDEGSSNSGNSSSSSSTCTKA
# Procedure, shortened: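 Endogenous factor activity read in transiently transfected HepG2 via promoter-regulated reporter transcripts. RNA harvested 24 h post-dosing, reverse-transcribed, PCR-amplified, FAM-labelled, HpaI-digested and resolved by capillary electrophoresis; fitted in both directions against DMSO.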
# [18] = target: Heat shock factor protein 1 (Homo sapiens) (UniProt Q00613); experiment: ATG_HSE_CIS: Attagene CIS-FACTORIAL HepG2 Assay for human Heat Shock Transcription Factor 1 (HSE) (AID 2282953); conditions: HepG2 HSE cis-reporter, Attagene RNA transcription; actives raise or lower the signal
# Chain of Heat shock factor protein 1 (Homo sapiens) (Q00613 whole entry, looked up): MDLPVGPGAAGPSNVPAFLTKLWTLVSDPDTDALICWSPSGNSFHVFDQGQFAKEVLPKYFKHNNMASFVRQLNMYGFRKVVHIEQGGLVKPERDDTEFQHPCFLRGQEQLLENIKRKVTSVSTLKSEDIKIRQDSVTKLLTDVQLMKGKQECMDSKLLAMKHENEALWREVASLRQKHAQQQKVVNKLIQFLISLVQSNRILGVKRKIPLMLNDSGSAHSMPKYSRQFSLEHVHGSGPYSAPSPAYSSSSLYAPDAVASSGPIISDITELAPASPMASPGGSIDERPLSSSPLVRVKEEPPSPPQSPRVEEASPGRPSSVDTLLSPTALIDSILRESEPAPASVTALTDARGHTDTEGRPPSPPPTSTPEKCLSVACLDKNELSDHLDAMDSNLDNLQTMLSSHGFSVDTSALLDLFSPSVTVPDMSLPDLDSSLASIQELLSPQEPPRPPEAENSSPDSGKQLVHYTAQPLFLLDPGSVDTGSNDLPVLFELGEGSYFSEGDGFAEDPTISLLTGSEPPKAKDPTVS
# Procedure, shortened: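 HepG2 cells transiently transfected with multiple reporter transcription units under cis-regulatory promoter control, measuring endogenous transcription factor activity. After 24 h chemical exposure, reporter mRNA quantified by RT-PCR, fluorescent labelling, HpaI digestion and capillary electrophoresis; bidirectional fit versus DMSO.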
# [19] = ATG_MRE_CIS: Attagene CIS-FACTORIAL HepG2 Assay for human Metal Responsive Element (MRE) (AID 2282954); conditions: HepG2 MRE cis-reporter transcription, Attagene multiplex; actives raise or lower the signal
# Procedure, shortened: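 Multiplexed cis-reporter assay in human HepG2 liver cells, 24 h incubation with test chemical. Reporter transcripts measured by RT-PCR and capillary electrophoresis; values from bidirectional curve fitting versus DMSO.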
# [20] = target: Bile acid receptor (Homo sapiens) (UniProt Q96RI1); experiment: ATG_IR1_CIS: Attagene CIS-FACTORIAL HepG2 Assay for human Nuclear Receptor Subfamily 1 Group H Member 4 (NR1H4), IR1 submotif (AID 2282946); conditions: IR1 reporter transcription, actives raise or lower the signal
# Chain of Bile acid receptor (Homo sapiens) (Q96RI1 whole entry, looked up): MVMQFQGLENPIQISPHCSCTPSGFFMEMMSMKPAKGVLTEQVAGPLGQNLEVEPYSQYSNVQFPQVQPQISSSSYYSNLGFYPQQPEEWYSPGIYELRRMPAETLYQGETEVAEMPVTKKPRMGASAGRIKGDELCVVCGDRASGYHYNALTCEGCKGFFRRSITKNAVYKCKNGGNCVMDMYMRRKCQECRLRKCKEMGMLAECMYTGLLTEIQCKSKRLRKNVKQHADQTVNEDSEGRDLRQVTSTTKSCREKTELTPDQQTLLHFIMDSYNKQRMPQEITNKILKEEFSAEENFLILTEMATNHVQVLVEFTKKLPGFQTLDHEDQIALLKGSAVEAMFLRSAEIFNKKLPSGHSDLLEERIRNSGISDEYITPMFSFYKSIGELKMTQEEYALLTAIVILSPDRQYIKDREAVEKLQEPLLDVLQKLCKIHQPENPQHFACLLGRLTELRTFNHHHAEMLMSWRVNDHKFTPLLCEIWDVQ
# Procedure, shortened: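 HepG2 cells transiently transfected with multiplexed cis-element reporter units read endogenous transcription factor activity. After 24 h compound exposure, reporter mRNA was quantified by RT-PCR, fluorescent labelling, HpaI digestion and capillary electrophoresis; bidirectional fitting versus DMSO baseline.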
smiles,measurement,setting,value
CC(C)c1ccccc1N,outcome,[1],inactive
same,outcome,[2],inactive
same,outcome,[3],inactive
same,outcome,[4],inactive
same,outcome,[5],inactive
same,outcome,[6],inactive
same,outcome,[7],inactive
same,outcome,[8],inactive
same,AC50,[9],152 µM (active)
same,outcome,[10],inactive
same,outcome,[11],inactive
same,outcome,[12],inactive
same,outcome,[13],inactive
same,outcome,[14],inactive
same,outcome,[15],inactive
same,outcome,[16],inactive
same,outcome,[17],inactive
same,outcome,[18],inactive
same,outcome,[19],inactive
Nc1ccc(S(=O)(=O)Nc2nccs2)cc1,outcome,[1],inactive
same,outcome,[2],inactive
same,outcome,[3],inactive
same,outcome,[4],inactive
same,outcome,[5],inactive
same,outcome,[6],inactive
same,outcome,[7],inactive
same,outcome,[8],inactive
same,outcome,[9],inactive
same,outcome,[10],inactive
same,outcome,[11],inactive
same,outcome,[13],inactive
same,outcome,[14],inactive
same,outcome,[15],inactive
same,outcome,[17],inactive
same,outcome,[18],inactive
same,outcome,[19],inactive
CC(C)(C)c1ccc(OC2CCCCC2O)cc1 (stereo not given),outcome,[1],inactive
same,outcome,[2],inactive
same,outcome,[3],inactive
same,outcome,[4],inactive
same,outcome,[5],inactive
same,outcome,[6],inactive
same,outcome,[7],inactive
same,outcome,[8],inactive
same,outcome,[9],inactive
same,outcome,[10],inactive
same,outcome,[11],inactive
same,outcome,[20],inactive
same,outcome,[13],inactive
same,outcome,[14],inactive
same,outcome,[15],inactive
same,outcome,[16],inactive
same,outcome,[17],inactive
same,outcome,[18],inactive
same,outcome,[19],inactive
O=C(O)C(F)(F)C(F)(F)C(F)(F)C(F)(F)C(F)(F)C(F)(F)C(F)(F)C(F)(F)Cl,outcome,[1],inactive
same,outcome,[2],inactive
same,outcome,[3],inactive
same,AC50,[4],50 µM (active) and 64.8 µM (active)
same,outcome,[5],inactive
same,AC50,[6],15.4 µM (active) and 21.7 µM (active)
same,outcome,[7],inactive
same,outcome,[8],inactive
same,outcome,[9],inactive
same,outcome,[10],inactive
same,outcome,[11],inactive
same,outcome,[20],inactive
same,AC50,[13],32.1 µM (active) and 50 µM (active)
same,outcome,[14],inactive
same,outcome,[15],inactive
same,AC50,[16],50 µM (active)
same,outcome,[17],inactive
same,AC50,[18],75.8 µM (active) and 82.1 µM (active)
same,AC50,[19],55.5 µM (active) and 66.6 µM (active)
C=CC/C=C/C/C=C/C/C=C/C,outcome,[1],inactive
same,outcome,[2],inactive
same,outcome,[3],inactive
same,outcome,[4],inactive
same,outcome,[5],inactive
same,outcome,[6],inactive
same,outcome,[7],inactive
same,outcome,[8],inactive
same,outcome,[9],inactive
same,outcome,[10],inactive
same,outcome,[11],inactive
same,outcome,[13],inactive
same,outcome,[14],inactive
same,outcome,[15],inactive
same,outcome,[16],inactive
same,outcome,[17],inactive
same,outcome,[18],inactive
same,outcome,[19],inactive
O=S(=O)(O)C(F)(F)C(F)(F)C(F)(F)C(F)(F)C(F)(F)C(F)(F)C(F)(F)F,outcome,[1],inactive
same,outcome,[2],inactive
same,outcome,[3],inactive
same,outcome,[4],inactive
same,outcome,[5],inactive
same,AC50,[6],48.4 µM (active) and 69.9 µM (active)
same,outcome,[7],inactive
same,outcome,[8],inactive
same,outcome,[9],inactive
same,outcome,[10],inactive
same,outcome,[11],inactive
same,outcome,[13],inactive
same,AC50,[14],149 µM (active)
same,outcome,[14],inactive
same,outcome,[15],inactive
same,outcome,[16],inactive
same,AC50,[17],157 µM (active)
same,outcome,[17],inactive
same,outcome,[18],inactive
same,outcome,[19],inactive
O=S(=O)(OCCOC(F)(F)F)C(F)(F)F,outcome,[1],inactive
same,outcome,[2],inactive
same,outcome,[3],inactive
same,outcome,[4],inactive
same,outcome,[5],inactive
same,outcome,[6],inactive
same,outcome,[7],inactive
same,outcome,[8],inactive
same,outcome,[9],inactive
same,outcome,[10],inactive
same,outcome,[11],inactive
same,outcome,[13],inactive
same,outcome,[14],inactive
same,outcome,[15],inactive
same,outcome,[16],inactive
same,outcome,[17],inactive
same,outcome,[18],inactive
same,outcome,[19],inactive
